Experimental findings from PubChem BioAssay (NCATS) are described below.

Assay [1] concerns the target Lysosomal acid glucosylceramidase (Homo sapiens) (UniProt P04062). Description: Glucocerebrosidase-p2 (AID 348; in the data active = potency below about 10 µM; note: potency is the fitted concentration of half-maximal effect). To be noted: purified GBA, blue fluorogenic substrate, 40 min. An outline of the steps:
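Normal human glucocerebrosidase (0.2 nM) with blue fluorogenic substrate (80 uM final) in citrate/phosphate pH 5.9 with 10mM sodium taurocholate, 0.01% tween-20; 40 min RT, NaOH/glycine stop; fluorescence Ex 365/Em 440; AC50 from a titration from 0.6 nM upwards.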

The nature of assay [2]: AP1 Signaling Pathway (AID 357).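 Note: ME-180 reporter cells stimulated with EGF at its EC50 level; % is set by controls: 0 for no effect and ±100 for the full control effect.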 The note with it: ME-180 AP-1-bla reporter, EGF-induced, beta-lactamase ratio, 5 h; at 7.69 µM (top of the series) unless noted. An outline of the steps:
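AP-1-bla ME-180 cells, Opti-MEM + 0.5% dialyzed FBS, plated overnight 37 °C. Cpd titration + EC50 EGF, 5 h 37 °C. CCF4 2.5 h RT; ex 405, em 460/530 ratio → %activity, AC50.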

The target in assay [3] is Cytochrome P450 1A2 (Homo sapiens) (UniProt P05177). Description: p450-cyp1a2 (AID 410; calls by dose curve; note: potency is the fitted concentration of half-maximal effect;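 for activity change, negative = inhibition: -100% = full effect of reference inhibitor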). The note with it: recombinant CYP1A2, luciferin-ME demethylation, luminescence; series mostly up to 11.4 µM. An outline of the steps:
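20nM CYP1A2, 100uM Luciferin-ME (=Km), 100mM KPO4; cpd 10 min RT; +NADPH regen, 60 min RT; stop/detect 20 min; luminescence. Normalized to furafylline 57 uM = full inhibition.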

Assay [4] in a line: NFAT Signaling Pathway (AID 444).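 Note: carbachol stimulus at about its EC50 of 1 µM final; % is set by controls: 0 for no effect and ±100 for the full control effect.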 The note with it: Jurkat NFAT-bla M1, carbachol, beta-lactamase ratio, 5 h; at 7.69 µM (top of the series) unless noted. An outline of the steps: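 Read-out: CCF4 FRET ratio (460 nm/530 nm) after 1 h RT dye loading, used for %activity and AC50 from titration series. Cells: Jurkat NFAT-β-lactamase/M1 line, treated with compound plus 1 uM carbachol for 5 h, 37 °C.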

A short description of assay [5]: Stat Signaling Pathway (AID 446).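 Note: ME-180 cervical cancer cells given 40 pM IL-6 alongside compound; SIE-controlled beta-lactamase reporter measured as 460/530 nm FRET emission ratio; % is set by controls: 0 for no effect and ±100 for the full control effect.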 To be noted: ME-180 (cervical carcinoma) SIE beta-lactamase reporter, IL-6 stimulated, 5 h; at 7.69 µM (top of the series) unless noted. An outline of the steps: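 FRET read-out (405 nm excitation, 460/530 nm emission) of a beta-lactamase reporter under a STAT-inducible element in ME-180 cervical carcinoma cells. Cells with compound receive 40 pM IL-6 for 5 h. Values are normalised to AC90 stimulation and AC90 JAK-inhibitor controls.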

Assay [6] deals with Glucocorticoid receptor (Homo sapiens) (UniProt P04150). In words: GR-GFP Redistribution (AID 450;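 active = compounds whose dose series gives a full or clear partial fitted curve of increased nuclear translocation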; note: potency is the fitted concentration of half-maximal effect). To be noted: U2OS GR-GFP nuclear translocation, laser cytometry, 2 h.
Glucocorticoid receptor (Homo sapiens), sequence (P04150 whole entry, looked up, the tested form may be a part): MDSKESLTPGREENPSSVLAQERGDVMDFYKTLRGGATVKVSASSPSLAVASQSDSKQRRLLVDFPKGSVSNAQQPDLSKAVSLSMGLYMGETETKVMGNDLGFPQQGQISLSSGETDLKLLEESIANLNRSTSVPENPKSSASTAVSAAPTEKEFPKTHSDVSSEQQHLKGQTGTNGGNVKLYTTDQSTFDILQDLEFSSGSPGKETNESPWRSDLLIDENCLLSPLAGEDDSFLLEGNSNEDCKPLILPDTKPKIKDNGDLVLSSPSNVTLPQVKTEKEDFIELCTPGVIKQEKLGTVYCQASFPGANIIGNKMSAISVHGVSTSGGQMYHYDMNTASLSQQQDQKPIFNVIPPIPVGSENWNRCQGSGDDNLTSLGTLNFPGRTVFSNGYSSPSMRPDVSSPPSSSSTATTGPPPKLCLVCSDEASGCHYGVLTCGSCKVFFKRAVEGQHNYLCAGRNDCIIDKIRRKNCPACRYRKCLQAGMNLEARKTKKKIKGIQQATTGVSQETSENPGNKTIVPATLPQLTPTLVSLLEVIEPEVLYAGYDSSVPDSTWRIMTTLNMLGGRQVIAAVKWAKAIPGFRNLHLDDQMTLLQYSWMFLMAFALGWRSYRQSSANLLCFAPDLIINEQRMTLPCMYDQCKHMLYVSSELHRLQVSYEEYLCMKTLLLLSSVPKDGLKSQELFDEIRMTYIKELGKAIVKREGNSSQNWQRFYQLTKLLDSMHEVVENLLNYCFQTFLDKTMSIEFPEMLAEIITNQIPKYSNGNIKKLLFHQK
The target is the same in assay [7]. In words: GR-EFC Redistribution (AID 451; calls by dose curve; note: potency is the fitted concentration of half-maximal effect). The note with it: CHO-K1 GR-EFC translocation, beta-gal luminescence, 2 h. An outline of the steps: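 Translocation of GR-ED fusion to nuclear EA restores b-gal, read by luminescence after 1 h room-temperature detection. Engineered CHO-K1 biosensor cells, 1,000/well, exposed 2 h at 37 C to titrations up to 46 uM final.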

Assay [8] has as its target Mitogen-activated protein kinase 10 (Mus musculus) (UniProt Q61831). In words: JNK3 AlphaScreen Assay (AID 530).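 Note: kinase came from lysate of stimulated human HepG2 cells; signal reports phosphorylation of biotinylated GST-cJun 1-79 at Ser73 with 10 µM ATP; % is set by controls: 0 for no effect and ±100 for the full control effect.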 The note with it: JNK3 lysate, c-Jun phosphorylation; series mostly up to 11.4 µM. An outline of the steps: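 Kinase buffer: 20 mM Tris-HCl pH 7.6, 10 mM MgCl2, 1 mM DTT, 0.1 mM Na3VO4, 0.01% Tween-20; ATP 10 uM. Substrate biotin-GST-cJun(1-79), enzyme from activated HepG2 lysates. Detection by Ser73 phospho-antibody AlphaScreen.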
Background: Alpha assays give light when donor and acceptor beads are brought close together.

Assay [9] concerns the target 3',5'-cyclic-AMP phosphodiesterase 4B (Homo sapiens) (UniProt Q07343). Description: qHTS Assay for Inhibitors of PDE-IV (AID 607; active = well fitted activation curve with a large enough effect in the main read-out, with a control signal flat, not every such curve was filed as active; note: % of control where 0% means no effect). To be noted: HEK293 ACTOne CNG channel cells, membrane potential fluorescence; series mostly up to 22.9 µM. In outline:
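Cell-based read-out of cAMP via a modified cyclic nucleotide-gated channel and membrane potential dye (535/590 nm) in HEK293 cells expressing PDE4 endogenously. Compounds tested up to 22.9 uM final; 100 uM RO 20-1724 reference.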

Values without a mark were called inactive. Records with an inconclusive call do not appear. The source made the active and inactive calls. Unless noted, calls come from the whole dose curve; as a rule, active = well fitted curve in either direction with a large enough effect (not every such curve was filed as active); inconclusive = small, poorly fitted or top-dose-only effect, or another doubt; inactive = flat fitted curve, though single readings scatter.

3',5'-cyclic-AMP phosphodiesterase 4B (Homo sapiens), sequence (Q07343 whole entry, looked up): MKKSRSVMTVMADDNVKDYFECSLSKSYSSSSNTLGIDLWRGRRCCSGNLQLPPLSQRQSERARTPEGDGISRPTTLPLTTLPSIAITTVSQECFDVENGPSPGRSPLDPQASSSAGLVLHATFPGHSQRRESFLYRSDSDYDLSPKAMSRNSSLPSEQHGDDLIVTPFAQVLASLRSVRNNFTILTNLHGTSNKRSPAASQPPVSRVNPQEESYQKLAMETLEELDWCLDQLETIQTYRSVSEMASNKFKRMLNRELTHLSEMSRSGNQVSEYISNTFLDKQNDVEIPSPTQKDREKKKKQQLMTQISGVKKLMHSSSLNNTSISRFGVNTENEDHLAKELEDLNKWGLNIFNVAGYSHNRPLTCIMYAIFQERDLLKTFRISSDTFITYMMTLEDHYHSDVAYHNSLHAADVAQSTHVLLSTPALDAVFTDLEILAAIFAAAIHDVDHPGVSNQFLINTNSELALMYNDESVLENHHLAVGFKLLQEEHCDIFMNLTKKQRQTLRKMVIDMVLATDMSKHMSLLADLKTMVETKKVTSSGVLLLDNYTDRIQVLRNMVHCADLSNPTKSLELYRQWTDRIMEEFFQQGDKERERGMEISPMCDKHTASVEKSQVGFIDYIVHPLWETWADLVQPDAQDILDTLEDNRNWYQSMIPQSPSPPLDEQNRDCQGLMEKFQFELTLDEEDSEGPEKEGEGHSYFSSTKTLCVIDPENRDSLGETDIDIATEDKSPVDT
Cytochrome P450 1A2 (Homo sapiens), sequence (P05177 whole entry, looked up): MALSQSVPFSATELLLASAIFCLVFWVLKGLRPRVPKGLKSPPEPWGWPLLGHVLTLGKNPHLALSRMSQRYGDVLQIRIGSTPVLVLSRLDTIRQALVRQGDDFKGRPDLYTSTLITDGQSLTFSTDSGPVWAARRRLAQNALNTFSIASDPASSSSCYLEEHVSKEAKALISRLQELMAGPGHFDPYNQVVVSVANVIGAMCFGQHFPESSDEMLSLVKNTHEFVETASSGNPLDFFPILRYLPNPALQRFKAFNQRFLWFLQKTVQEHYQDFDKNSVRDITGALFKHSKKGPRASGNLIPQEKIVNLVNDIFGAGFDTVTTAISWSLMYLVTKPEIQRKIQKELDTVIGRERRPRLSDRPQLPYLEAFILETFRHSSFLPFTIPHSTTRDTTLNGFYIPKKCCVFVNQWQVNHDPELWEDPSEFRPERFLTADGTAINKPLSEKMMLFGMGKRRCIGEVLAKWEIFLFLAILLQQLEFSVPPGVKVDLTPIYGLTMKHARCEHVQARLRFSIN
Lysosomal acid glucosylceramidase (Homo sapiens), sequence (P04062 whole entry, looked up): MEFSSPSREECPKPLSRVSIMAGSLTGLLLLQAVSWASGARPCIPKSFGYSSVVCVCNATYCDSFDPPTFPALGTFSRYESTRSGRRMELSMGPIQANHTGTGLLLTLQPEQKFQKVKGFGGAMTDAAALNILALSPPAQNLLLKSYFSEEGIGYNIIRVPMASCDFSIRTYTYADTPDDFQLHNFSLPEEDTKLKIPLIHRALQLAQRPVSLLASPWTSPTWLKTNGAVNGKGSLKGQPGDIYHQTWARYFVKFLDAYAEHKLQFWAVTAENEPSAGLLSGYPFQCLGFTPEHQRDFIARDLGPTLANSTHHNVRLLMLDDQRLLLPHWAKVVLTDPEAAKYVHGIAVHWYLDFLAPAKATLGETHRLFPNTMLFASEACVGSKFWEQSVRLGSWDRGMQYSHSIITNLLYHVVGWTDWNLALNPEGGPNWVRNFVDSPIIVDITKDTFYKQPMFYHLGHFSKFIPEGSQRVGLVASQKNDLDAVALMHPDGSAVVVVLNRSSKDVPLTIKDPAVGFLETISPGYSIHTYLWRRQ

Consider `N[C@H](C(=O)O)[C@H](N)C(=O)O`, for which the results for the Potency in [1], in assay [6] and in [7] were > 11.4 µM, > 46 µM and > 9.22 µM, respectively. Also, the activity change, negative = inhibition in [2] is 9.49%; in assay [4] it was -1.65%. For the same molecule, the Potency entry in assay [3], in assay [8] and in [9] was “inactive” each time. Also, the activity, negative = inhibition in assay [5] is 4.68%.
Regarding `c1ccc2c(c1)C(=Nc1ccc(N=C3c4ccccc4-c4ccccc43)cc1)c1ccccc1-2`, the figures for the Potency in [1], in assay [6] and in [7] were > 11.4 µM, > 46 µM and > 9.22 µM, respectively. The activity change, negative = inhibition in [2] is -0.81%; in assay [3] it was -19.6% [at 2.29 µM]; in [4], 10.5%. In addition, the activity, negative = inhibition in assay [5] was 4.55%. For the same molecule, the Potency result in [8] and in assay [9] was “inactive” in each case.
Regarding `NC(N)=N/N=C(\c1ccc(Cl)cc1)C1CC1`, the Potency was > 11.4 µM in assay [1], 0.794 µM (active) in [3], > 46 µM in [6] and > 9.22 µM in assay [7]. Besides, the activity change, negative = inhibition in [2] was 8.61%; in assay [4], -17.9%. Also, the activity, negative = inhibition in assay [5] was -1.61%. The Potency entry in assay [8] and in [9] was “inactive” in each case.
Take `CC(C)=C[C@H]1[C@@H](COC(=O)c2ccccc2Cl)C1(C)C`: the Potency in assay [1] is > 11.4 µM; in [3], 3.98 µM (active); in assay [6], > 46 µM; in [7], > 9.22 µM. The activity change, negative = inhibition is 8.2% in assay [2] and 12.7% in [4]. Further, the activity, negative = inhibition in assay [5] was -1.06%. Further, the Potency result in assay [8] and in assay [9] was “inactive” in each case.
Regarding `COc1ccc(/C=N\NC(=O)O)cc1`, the Potency was > 11.4 µM in assay [1], 0.501 µM (active) in [3], > 46 µM in assay [6] and > 9.22 µM in assay [7]. The results for the activity change, negative = inhibition in assay [2] and in assay [4] were 7.79% and 19.9%, respectively. The activity, negative = inhibition in assay [5] was 7.25%. Further, the Potency result in [8] and in assay [9] was “inactive” throughout.
As to `Nc1ncnc2nn([C@H]3O[C@@H](CO)[C@@H](O)[C@H]3O)nc12`, the Potency was > 11.4 µM in assay [1], > 46 µM in assay [6] and > 9.22 µM in assay [7]. The activity change, negative = inhibition in assay [2] was -9.36%; in assay [4], 5.89%. Also, the Potency entry in assay [3], in assay [8] and in assay [9] was “inactive” throughout. Moreover, the activity, negative = inhibition in assay [5] is -5.99%.
In the case of `NC(N)=NC(N)=Nc1ccc(S(=O)(=O)O)cc1`, the Potency in assay [1] was > 11.4 µM; in assay [6], > 46 µM; in [7], > 9.22 µM. For the same molecule, the figures for the activity change, negative = inhibition in assay [2] and in [4] were 1.18% and 0.0165%, respectively. In addition, the Potency result in assay [3], in assay [8] and in assay [9] was “inactive” in each case. Further, the activity, negative = inhibition in [5] is -0.308%.
Regarding `Cc1cc2nc([C@H](C)C(=O)c3ccc(Cl)cc3)c(=O)[nH]c2cc1C`, the Potency in assay [1] is > 11.4 µM; in [3] it was 0.501 µM (active); in [6] it was > 46 µM; in assay [7], > 9.22 µM. For the same molecule, the activity change, negative = inhibition in assay [2] is -1.07%; in assay [4] it was -5.22%. Besides, the activity, negative = inhibition in [5] is -18.7%. For the same molecule, the Potency entry in assay [8] and in assay [9] was “inactive” each time.
Consider `Cc1ccc(S(=O)(=O)Nc2ccccc2C(=O)c2ccc(C)c(C)c2)cc1`, for which the Potency in assay [1] is > 11.4 µM; in assay [3] it was 0.631 µM (active); in assay [6] it was > 46 µM; in [7], > 9.22 µM. The activity change, negative = inhibition in assay [2] is 5.46%; in [4], 2.8%. The activity, negative = inhibition in assay [5] is -2.64%. Further, the Potency result in assay [8] and in [9] was “inactive” in each case.
`N[C@@H](CSC(=O)c1ccccc1)C(=O)O`: the Potency in [1] is > 11.4 µM; in [6] it was > 46 µM; in assay [7], > 9.22 µM. Moreover, the activity change, negative = inhibition is -5.26% in [2] and 3.72% in assay [4]. Also, the Potency entry in assay [3], in [8] and in assay [9] was “inactive” throughout. Further, in [5], the activity, negative = inhibition was 4.69%.
As for `O=C(O)C[C@H](Cc1ccccc1)C(=O)O`, the Potency in assay [1] is > 11.4 µM; in [6] it was > 46 µM; in assay [7] it was > 9.22 µM. The figures for the activity change, negative = inhibition in [2] and in assay [4] were 11% and 2.62%, respectively. Besides, the Potency entry in [3], in assay [8] and in assay [9] was “inactive” in each case. Moreover, in assay [5], the activity, negative = inhibition was -5.23%.
As to `O=C(O)CCCSc1ccccc1`, the results for the Potency in [1], in assay [6] and in assay [7] were > 11.4 µM, > 46 µM and > 9.22 µM, respectively. Besides, the activity change, negative = inhibition in assay [2] is -2.81%; in assay [4] it was -1.05%. The Potency result in assay [3], in assay [8] and in assay [9] was “inactive” throughout. In assay [5], the activity, negative = inhibition was 4.11%.
As for `c1c[nH]c(CN2CCN(Cc3ncc[nH]3)CC2)n1`, the Potency is > 11.4 µM in assay [1], > 46 µM in assay [6] and > 9.22 µM in assay [7]. Moreover, the activity change, negative = inhibition in assay [2] was 4.41%; in assay [4] it was -12.2%. Besides, the Potency result in assay [3], in [8] and in assay [9] was “inactive” throughout. Besides, in assay [5], the activity, negative = inhibition is -5.33%.
Consider `Nc1nc(-c2ccccc2)c(-c2ccccc2)c(-c2nc(N)nc(-c3ccccc3)c2-c2ccccc2)n1`, for which the Potency in assay [1] was > 11.4 µM; in assay [6], > 46 µM; in assay [7], > 9.22 µM. Besides, the activity change, negative = inhibition in [2] is -1.08%; in [4], 16.1%. In addition, the Potency result in assay [3], in [8] and in assay [9] was “inactive” each time. In addition, the activity, negative = inhibition in assay [5] is 3.19%.
With `C[C@@](O)(CNS(=O)(=O)c1ccccc1)c1ccccc1`, the values for the Potency in assay [1], in assay [6] and in [7] were > 11.4 µM, > 46 µM and > 9.22 µM, respectively. The activity change, negative = inhibition is 0.078% in [2] and 3.96% in assay [4]. Besides, the Potency result in assay [3], in [8] and in assay [9] was “inactive” in each case. Also, the activity, negative = inhibition in assay [5] was -0.864%.
With `Nc1nc(N)nc(CCCc2nc(N)nc(N)n2)n1`, the values for the Potency in assay [1], in assay [6] and in [7] were > 11.4 µM, > 46 µM and > 9.22 µM, respectively. For the same molecule, the results for the activity change, negative = inhibition in [2] and in assay [4] were -5.42% and 6.45%, respectively. The Potency result in [3], in assay [8] and in assay [9] was “inactive” throughout. The activity, negative = inhibition in assay [5] was 1.14%.
